Data on 16 compounds can be found in PubChem BioAssay (NCI).

Test in all cases: NCI-60 one-dose screen, 48 h (100 = growth as untreated, 0 = no growth, -100 = all killed)
Common to all, as to details: 10 µM unless noted

For test [1], the system named is T-47D breast.
Test [2] deals with MDA-MB-435 melanoma.
Test [3] concerns SW-620 colon.
Test [4] has as its system MCF7 breast.
For test [5], the system named is HCT-116 colon.
Test [6] deals with HCC-2998 colon.
The test system of test [7] is KM12 colon.
The subject of test [8] is BT-549 breast.

This is part of a sample that, as a whole, favours compounds with a hit. Of some 83,000 tested, about 20% had one in any assay.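 Cell lines were cultured in 96-well plates, exposed to a single compound concentration, and assessed for percent growth 48 hours later.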 Values without a mark were called inactive. The source made the active and inactive calls. How the source made its calls: active means growth percent below 10; inactive means the rest.

Regarding `NC(=O)c1cc(I)ccc1NC(=O)/C=C/c1ccccc1Cl`, the growth is 26.6% in test [1]; -31.8% (active) in test [2]; 26.9% in test [3]; 7.38% (active) in test [4]; 14.5% in test [5]; 23.4% in test [6]. Besides, the growth in test [7] is 10.6%.
On to `COc1cccc(-c2nc3sccn3c2-c2ccnc(NCCNS(=O)(=O)c3ccccc3)c2)c1`, for which the growth in test [1] is -18.3% (active); in test [2], 22.6%; in test [3], 40.8%; in test [4], 27.4%; in test [5] it was 18.5%; in test [6] it was 53.2%. Further, the growth in test [7] was 22.2%.
For `CC(=O)O[C@H]1[C@@H]2OC(=O)C(CSc3ccccc3)[C@@H]2C[C@H]2O[C@]2(C)CC/C=C(\C)CCC[C@@H]1C` (some centres not stated), the growth in test [1] was 38.3%; in test [2], 25.8%; in test [3], -20.7% (active); in test [4] it was 10.6%; in test [5] it was -36.7% (active); in test [6], 80.7%. The growth in test [7] is 51.5%.
In the case of `O=C(Nc1cccc2[nH]c(C(F)(F)F)nc12)c1ccc(-n2cnnn2)cc1`, the growth was 63% in test [8]; 105% in test [2]; 104% in test [3]; 96.2% in test [4]; 96% in test [5]; 116% in test [6]. In addition, the growth in test [7] is 72.7%.
Consider `CN1C(=O)C2(SCC(C(=O)NCc3ccccc3)N2C(=O)C2CCCCC2)c2ccccc21` (configuration not stated), for which the growth in test [1] is 101%; in test [2] it was 81.2%; in test [3], 91.8%; in test [4], 94.8%; in test [5], 96.2%; in test [6], 109%. Besides, in test [7], the growth is 92.1%.
Regarding `CC1=C/C(=C(\c2ccc(N(C)C)cc2)c2ccc([N+](C)(C)C)cc2)C=CC1=[N+](C)C`, the growth is 96.1% in test [8]; 78.4% in test [2]; 66.5% in test [3]; 59.9% in test [4]; 36.1% in test [5]; 77.3% in test [6]. Besides, the growth in test [7] is 61.4%.
Consider `C=CC(=O)Nc1cccc(-c2nc(SC)nc(NCCc3ccc(OC)c(OC)c3)c2C#N)c1`, for which the growth in test [8] is 25%; in test [2], 24.2%; in test [3], 80.8%; in test [4], 16.5%; in test [5], 31.4%; in test [6], 87.1%. For the same compound, the growth in test [7] is 64.6%.
With `Cc1ccc2c(C(C[N+](=O)[O-])c3ccccc3)c(-c3ccccc3)[nH]c2c1` (configuration not stated), the growth in test [8] is 47.5% [9.5 µM]; in test [2] it was -31% [9.5 µM] (active); in test [3], 13.7% [9.5 µM]; in test [4], 15% [9.5 µM]; in test [5], 24.4% [9.5 µM]; in test [6], 54.9% [9.5 µM]. The growth in test [7] is 18.4% [9.5 µM].
As to `CC(=O)Nc1ccc(S(=O)(=O)Nc2cccc(-c3nc(-c4ccc(NC(=O)c5cccnc5)cc4Cl)no3)c2)cc1`, the growth is 33.3% in test [8]; 6.69% (active) in test [2]; 29.5% in test [3]; 17.1% in test [4]; 30.4% in test [5]; 69.1% in test [6]. Moreover, the growth in test [7] is 28.7%.
On to `CC(=O)c1nc2ccccc2n1CC(=O)c1cccc(Cl)c1`, for which the growth was 34.9% in test [8]; -27.4% (active) in test [2]; 23% in test [3]; 1.85% (active) in test [4]; 5.82% (active) in test [5]; 29.9% in test [6]. Besides, in test [7], the growth was 8.72% (active).
Consider `CCOC(=O)c1sc(Nc2ccc(Cl)cc2)nc1C`, for which the growth is 23.1% in test [2], 28.2% in test [3], 13% in test [4] and -1.62% (active) in test [7].
`CN(C)c1ccc(NC(=O)c2ccc(/C=C/C(=O)c3ncc[nH]3)cc2)cc1`: the growth was 63.1% in test [8]; 51.7% in test [2]; 21.1% in test [3]; 12.1% in test [4]; 87.9% in test [6]; 10.2% in test [7].
As for `COc1ccc(C(=O)c2sc3nc4c(c(-c5cccnc5)c3c2N)CCCC4)cc1OC`, the growth in test [8] was 74.6%; in test [2], 91.7%; in test [3], 107%; in test [4], 90.2%; in test [5], 88.2%; in test [6] it was 110%. In test [7], the growth is 76.3%.
In the case of `CC[C@H]1OC(=O)[C@H](C)[C@@H](O[C@H]2C[C@@](C)(OC)[C@@H](O)[C@H](C)O2)[C@H](C)[C@@H](O[C@@H]2O[C@H](C)C[C@H](N(C)C)[C@H]2O)[C@](C)(O)C[C@H](C)CN(C)[C@H](C)[C@@H](O)[C@]1(C)O`, the growth in test [8] is 98.4%; in test [2], 96.9%; in test [3], 84.2%; in test [5], 90.3%; in test [6] it was 95.9%; in test [7] it was 95.4%.
With `CN1CCN(CCCOc2cccc3nc(Nc4cc(Cl)cc(Cl)c4)ccc23)CC1`, the growth in test [8] is 65%; in test [2], -46.5% (active); in test [3], -66.6% (active); in test [4] it was -80.3% (active); in test [5], -26.6% (active); in test [6], 30.2%. Moreover, the growth in test [7] is -71.9% (active).
For the compound `FC(F)(F)c1nc2c(NCc3ccc(-c4ccccc4)cc3)cccc2[nH]1`, the growth is 91.2% in test [8]; 93.5% in test [2]; 75.3% in test [3]; 87% in test [4]; 74.1% in test [5]; 107% in test [6]. In addition, the growth in test [7] was 80.5%.
